Assay outcomes: PubChem BioAssay, National Center for Advancing Translational Sciences (NCATS)
Luciferase inh: inhibitors of firefly (Photinus pyralis) luciferase; purified P. pyralis luciferase, luminescence, biochemical; Potency, µM (titrated, usually from 115 µM), most hits filed as inhibitors; 76,000 tested, 2.5% active; AID 1347043; also: % is scaled to controls: 0 for no effect and ±100 for the full control effect; nearly all actives have a fitted effect of over 65% in size
Target sequence (P08659 whole entry, looked up): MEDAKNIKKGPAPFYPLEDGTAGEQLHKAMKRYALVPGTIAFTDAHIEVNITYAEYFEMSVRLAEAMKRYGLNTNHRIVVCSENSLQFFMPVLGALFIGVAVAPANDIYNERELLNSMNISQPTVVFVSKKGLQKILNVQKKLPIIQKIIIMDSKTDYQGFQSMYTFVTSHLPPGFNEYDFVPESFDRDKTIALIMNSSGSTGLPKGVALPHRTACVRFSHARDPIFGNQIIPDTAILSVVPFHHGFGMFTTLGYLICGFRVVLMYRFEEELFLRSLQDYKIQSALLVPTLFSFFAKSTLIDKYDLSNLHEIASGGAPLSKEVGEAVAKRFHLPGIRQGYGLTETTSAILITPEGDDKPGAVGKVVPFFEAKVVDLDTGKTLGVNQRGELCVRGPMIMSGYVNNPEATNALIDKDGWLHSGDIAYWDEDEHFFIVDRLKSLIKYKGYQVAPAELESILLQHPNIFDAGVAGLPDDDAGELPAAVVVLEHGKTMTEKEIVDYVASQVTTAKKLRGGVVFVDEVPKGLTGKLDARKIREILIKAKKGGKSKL
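Luminescence read by CCD imager after adding enzyme (10nM final) to wells holding compound, titrated in qHTS. Substrates 10uM each D-luciferin and ATP; buffer 50mM Tris acetate pH 7.5, 10mM Mg acetate, Tween-20, BSA.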
NIH3T3 tox: NIH 3T3 cell cytotoxicity; Potency, µM (highest dose often 96.7 µM), without a hit: at the top dose activity change, negative = cytotoxicity, actives largely listed as inhibitors; NIH 3T3 viability, CellTiter-Glo ATP luminescence, 48-72 h; 94,000 tested, 4.3% active; also: % is scaled to controls: 0 for no effect and ±100 for the full control effect; nearly all actives have a fitted effect of over 55% in size
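ATP-dependent luminescence (CellTiter-Glo) served as the viability signal for NIH 3T3 cells treated with compound for 48 or 72 hr at 37 °C.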
HEK cytotox: cytotoxic compounds in HEK 293 cells. 94,000 tested, 6.6% active. Potency, µM (highest dose often 115 µM), without a hit: at the top dose activity change, negative = cytotoxicity, most hits filed as inhibitors. HEK 293 viability, ATP luminescence (CellTiter-Glo), 48-72 h; also: % is scaled to controls: 0 for no effect and ±100 for the full control effect; nearly all actives have a fitted effect of over 60% in size
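CellTiter-Glo luminescence (cellular ATP) was read after 48 or 72 hr of compound exposure at 37 degree Celsius. Cells were HEK 293 plated at 250 cells/well.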
GPT2 inh: GPT2 alanine aminotransferase inhibition; Q8TD30; 100,000 tested, 0.25% active; Potency, µM (top dose mostly 57.7 µM), inactives show at the highest dose activity change, negative = inhibition, usual class: inhibitors; Recombinant GPT2, coupled pyruvate oxidase/HRP Amplex Red fluorescence; AID 1671188; also: % is scaled to controls: 0 for no effect and ±100 for the full control effect; nearly all actives have a fitted effect of over 60% in size
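Fluorescence of coupled pyruvate oxidase/HRP/Amplex Red system (50uM Amplex, 30 min, dark) reports pyruvate formed by GPT2. Enzyme reaction: 10ng/uL GPT2, 2mM L-alanine, 250uM a-KG, 30 min room temperature, pH 7.5; 50uM AOA control.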
NPR1 antag: human Npr1 receptor antagonism | HEK293 hNpr1 GloSensor cGMP, ANP-stimulated luminescence | Potency, µM (series often up to 46.3 µM), for inactives: at the top dose activity change, negative = inhibition, hits mostly inhibitors | 76,000 tested, 1.6% active; calls by dose curve; also: % is scaled to controls: 0 for no effect and ±100 for the full control effect; nearly all actives have a fitted effect of over 60% in size
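HEK293 cells stably expressing human Npr1 and cGMP GloSensor pGS-40F, loaded 2 h with 2% GloSensor reagent, given compound 30 min at room temperature. Luminescence read before and 20 min after 0.1 nM hNppA.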
Npr1 antag conf: hNpr1 antagonism, confirmation assay. HEK293 hNpr1 cGMP GloSensor luminescence, ANP-stimulated. Potency, µM (series often up to 57.6 µM), for inactives: top-dose activity change, negative = inhibition, usual class: inhibitors. 1,400 tested, 76% active. shares compounds with NPR1 antag. AID 1347044; calls by dose curve; also: nearly all actives have a fitted effect of over 70% in size
NPR2 antag: selectivity test of Npr1 antagonists against human Npr2 | 1,400 tested, 67% active | HEK293 hNpr2 GloSensor cGMP luminescence, CNP-stimulated | AID 1347046 | shares compounds with NPR1 antag | Potency, µM (top dose mostly 57.6 µM), without a hit: at the top dose activity change, negative = inhibition, actives largely listed as inhibitors; calls by dose curve; also: nearly all actives have a fitted effect of over 70% in size
FLuc counter: FLuc enzyme inhibition, Npr1 counter-screen. purified FLuc enzyme, luminescence, Km substrate. shares compounds with NPR1 antag. Potency, µM (titrated, usually from 57.6 µM), inactives show top-dose activity change, negative = inhibition, most hits filed as inhibitors. 1,400 tested, 0.7% active; also: series mostly up to about 58 µM; 0% is about no effect
GloSensor ctrl: control cell line activity, Npr1 antagonist counter-screen; HEK293 GloSensor cGMP, SNP-stimulated, luminescence; AID 1347051; shares compounds with NPR1 antag; Potency, µM (doses to about 57.6 µM), inactives show at the top dose activity change, negative = inhibition, usual class: inhibitors; 1,400 tested, 69% active; calls by dose curve; also: % is scaled to controls: 0 for no effect and ±100 for the full control effect; nearly all actives have a fitted effect of over 70% in size
* marks the source's active call; other numbers are inactive results; [ ] = another dose, or the depositor's remark. An excerpt weighted towards active compounds, which were near 10% of everything screened. Unless noted, calls follow the shape of the dose curve; as a rule, active = well fitted curve in the direction sought with a large enough effect; inconclusive = small, poorly fitted or top-dose-only effect, or another doubt; inactive = no such curve, though single readings can be large; an effect the other way counts as inactive or inconclusive. Potency is read from the fitted curve at half-maximal effect.

O=C(c1ccnc2ccccc12)N1CCC2(CC1)Nc1ccccc1NC2=O was read as Luciferase inh inactive, NIH3T3 tox -45.8%, HEK cytotox inconclusive, GPT2 inh inconclusive, NPR1 antag inconclusive, Npr1 antag conf 21.7µM*, NPR2 antag inconclusive, FLuc counter 2.9% and GloSensor ctrl 27.3µM*.
`COc1cc(C(=O)N2CCC(Cc3nc(-c4ccc(F)cc4)no3)CC2)cc(OC)c1OC` gave Luciferase inh inactive, NIH3T3 tox inconclusive, HEK cytotox inconclusive, GPT2 inh inactive, NPR1 antag 12.6µM*, Npr1 antag conf 13.7µM*, NPR2 antag 19.3µM*, FLuc counter -1.2% and GloSensor ctrl 15.3µM*.
`CSc1ccc(-c2cccc(CN3CCC(NC(=O)C4CCCC4)CC3)c2)cc1` gave NIH3T3 tox -2.5% and HEK cytotox 0.2%.
`N#Cc1ccc(C(=O)NCC(=O)N2CCCCCCNC(=O)CC2c2ccccc2)cc1` (stereo not given) gave Luciferase inh inactive, NIH3T3 tox -22.7%, HEK cytotox 0.5%, GPT2 inh inactive and NPR1 antag 2.8%.
`CC(C)c1ccc(NC(=O)C2CCN(c3cc(C(F)(F)F)ncn3)CC2)cc1` gave Luciferase inh inactive, NIH3T3 tox inconclusive, HEK cytotox inconclusive, GPT2 inh inactive, NPR1 antag 7.08µM*, Npr1 antag conf 7.69µM*, NPR2 antag 8.62µM*, FLuc counter 4.5% and GloSensor ctrl 4.85µM*.
Screening CN1C(=O)COC[C@@H]1[C@H](O)c1ccc(NC(=O)c2ccc3c(c2)OCO3)cc1 returned Luciferase inh inconclusive, NIH3T3 tox -22.5%[174 µM], HEK cytotox -18.9%[172 µM], GPT2 inh inactive and NPR1 antag 1.5%[70.6 µM].
Screening COCc1nc(-c2ccc(OC3CCN(C(=O)c4nn(C)c5ccccc45)C3)cc2)no1 (stereo not given) returned Luciferase inh inactive, NIH3T3 tox inconclusive, HEK cytotox inconclusive, GPT2 inh 0.0%, NPR1 antag 11.2µM*, Npr1 antag conf 19.3µM*, NPR2 antag 19.3µM*, FLuc counter 0.4% and GloSensor ctrl 19.3µM*.
Screening CC(C)c1ccc(CN2CC[C@@H]3OCC(=O)N(C(C)C)[C@H]3CC2)cc1 returned Luciferase inh inactive, NIH3T3 tox inconclusive, HEK cytotox inconclusive, GPT2 inh -9.1%[88.5 µM], NPR1 antag 8.91µM*, Npr1 antag conf 7.89µM*, NPR2 antag 11.1µM*, FLuc counter -0.1%[86.2 µM] and GloSensor ctrl 6.27µM*.
`CC1=C[C@@H](CNS(C)(=O)=O)[C@H](C(C)C)C[C@H]1Cc1nc2ccccc2n1C` gave Luciferase inh inactive, NIH3T3 tox inconclusive, HEK cytotox inconclusive, GPT2 inh inconclusive, NPR1 antag 28.2µM*, Npr1 antag conf 35.3µM*, NPR2 antag 28µM*, FLuc counter 0.4%[86.2 µM] and GloSensor ctrl 31.4µM*.
